Our source for the binding signal values is paper PMC7862700, “An all-to-all approach to the identification of sequence-specific readers for epigenetic DNA modifications on cytosine”.

What all share (test): DAPPL (digital affinity profiling via proximity ligation, sequencing); 10 mM Tris-HCl pH 7.5, 50 mM NaCl, 1 mM DTT, 4% glycerol, room temperature, 30 min; GST-TFs on glutathione beads, 16-mer random dsDNA library, 0.1% formaldehyde crosslink after washing; high values mean tight binding
In test [1] the target is T1, FLI1 (Homo sapiens, UniProt Q01543 1-452).
T1 sequence: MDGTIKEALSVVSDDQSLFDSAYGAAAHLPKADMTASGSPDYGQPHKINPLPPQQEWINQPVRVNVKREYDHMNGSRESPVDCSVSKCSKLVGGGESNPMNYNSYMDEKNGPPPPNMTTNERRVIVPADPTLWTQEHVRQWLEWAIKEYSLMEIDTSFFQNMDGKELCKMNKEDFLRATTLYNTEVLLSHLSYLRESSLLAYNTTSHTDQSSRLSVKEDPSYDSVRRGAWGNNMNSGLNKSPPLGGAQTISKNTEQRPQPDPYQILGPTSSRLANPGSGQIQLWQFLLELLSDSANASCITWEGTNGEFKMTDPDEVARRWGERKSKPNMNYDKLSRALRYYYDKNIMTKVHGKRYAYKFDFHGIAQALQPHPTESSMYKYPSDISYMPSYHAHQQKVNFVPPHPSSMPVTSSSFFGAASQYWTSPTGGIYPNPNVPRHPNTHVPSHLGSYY
As to conditions: protein: recombinant; tags: N-terminal GST; dsDNA, one strand shown. A digest of the protocol:
(§1)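 Beads coated with glutathione captured GST-fused human transcription factors that had been expressed in yeast, and the factors were then given DNA barcodes and pooled with a tag-only sample. The pools were incubated with 200 nmole of a random double-stranded 16-mer DNA library in Tris/NaCl/DTT/glycerol buffer for 30 min at room temperature, washed, crosslinked with 0.1% formaldehyde and proximity-ligated with BsaI/T4 ligase at 37 °C for 1 h. PCR amplification and Illumina NextSeq500 sequencing came last. Binding signal is each hexamer's read frequency for a factor divided by its frequency for the tag-only sample.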

Test [2] concerns the target T2, ELK1 (Homo sapiens, UniProt P19419 1-428).
T2 sequence: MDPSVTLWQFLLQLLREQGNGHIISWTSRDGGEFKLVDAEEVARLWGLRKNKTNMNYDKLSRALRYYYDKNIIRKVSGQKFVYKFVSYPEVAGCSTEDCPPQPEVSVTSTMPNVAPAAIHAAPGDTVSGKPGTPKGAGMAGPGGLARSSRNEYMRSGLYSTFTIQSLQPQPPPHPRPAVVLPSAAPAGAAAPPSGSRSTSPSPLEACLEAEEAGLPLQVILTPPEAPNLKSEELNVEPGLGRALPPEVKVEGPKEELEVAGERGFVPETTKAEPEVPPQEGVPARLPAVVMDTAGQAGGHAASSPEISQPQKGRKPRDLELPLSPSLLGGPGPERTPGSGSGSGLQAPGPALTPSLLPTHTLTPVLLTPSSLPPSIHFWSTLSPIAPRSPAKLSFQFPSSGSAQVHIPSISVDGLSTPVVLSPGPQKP
As to conditions: protein: recombinant; tags: N-terminal GST; dsDNA, one strand shown. A digest of the protocol:
as §1

In test [3] the target is T3, GABPA (Homo sapiens, UniProt Q06546 1-454).
T3 sequence: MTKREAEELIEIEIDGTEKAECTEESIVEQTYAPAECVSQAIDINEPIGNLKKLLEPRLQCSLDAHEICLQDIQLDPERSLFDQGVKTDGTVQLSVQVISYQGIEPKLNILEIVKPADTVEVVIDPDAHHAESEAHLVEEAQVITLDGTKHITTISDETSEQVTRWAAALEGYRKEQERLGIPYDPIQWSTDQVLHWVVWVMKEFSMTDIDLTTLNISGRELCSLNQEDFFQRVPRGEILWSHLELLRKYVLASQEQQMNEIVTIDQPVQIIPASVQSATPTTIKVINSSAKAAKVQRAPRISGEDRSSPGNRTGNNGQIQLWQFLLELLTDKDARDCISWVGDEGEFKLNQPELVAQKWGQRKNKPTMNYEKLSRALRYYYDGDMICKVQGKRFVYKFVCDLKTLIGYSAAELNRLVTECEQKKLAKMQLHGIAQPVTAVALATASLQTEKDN
Conditions: protein: recombinant; tags: N-terminal GST; dsDNA, one strand shown. The method in brief: as §1

Test [4] deals with T4, ERG (Homo sapiens, UniProt P11308 1-479).
T4 sequence: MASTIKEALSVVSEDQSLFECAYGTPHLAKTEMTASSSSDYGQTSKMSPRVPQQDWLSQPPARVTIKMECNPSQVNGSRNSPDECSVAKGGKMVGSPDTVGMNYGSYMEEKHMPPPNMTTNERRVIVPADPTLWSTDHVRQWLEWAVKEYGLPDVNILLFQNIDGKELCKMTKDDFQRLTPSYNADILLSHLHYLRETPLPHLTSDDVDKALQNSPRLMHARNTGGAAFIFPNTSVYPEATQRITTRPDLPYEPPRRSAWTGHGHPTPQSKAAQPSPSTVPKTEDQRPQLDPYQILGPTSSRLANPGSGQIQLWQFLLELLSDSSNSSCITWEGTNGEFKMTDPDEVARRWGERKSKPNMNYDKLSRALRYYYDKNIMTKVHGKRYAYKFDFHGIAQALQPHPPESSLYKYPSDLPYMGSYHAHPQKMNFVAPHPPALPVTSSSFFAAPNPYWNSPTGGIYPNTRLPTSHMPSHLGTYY
As to conditions: protein: recombinant; tags: N-terminal GST; dsDNA, one strand shown. The method in brief: as §1

Test [5] has as its target ELF1 (Homo sapiens, UniProt P32519 1-619). Conditions: protein: recombinant; tags: N-terminal GST; dsDNA, one strand shown. A digest of the protocol: as §1
The target in test [6] is T5, EHF (Homo sapiens, UniProt Q9NZC4 1-300).
T5 sequence: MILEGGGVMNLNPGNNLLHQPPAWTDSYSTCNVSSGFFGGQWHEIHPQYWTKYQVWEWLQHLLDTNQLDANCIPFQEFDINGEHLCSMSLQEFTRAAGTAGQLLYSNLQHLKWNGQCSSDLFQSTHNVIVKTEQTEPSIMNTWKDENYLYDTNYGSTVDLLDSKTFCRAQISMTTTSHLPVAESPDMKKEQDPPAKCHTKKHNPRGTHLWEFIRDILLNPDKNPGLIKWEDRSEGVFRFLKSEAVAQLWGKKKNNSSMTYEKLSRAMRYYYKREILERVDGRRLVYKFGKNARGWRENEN
Conditions: protein: recombinant; tags: N-terminal GST; dsDNA, one strand shown. The method in brief: as §1

In test [7] the target is SPIB (Homo sapiens, UniProt Q01892 1-262). As to conditions: protein: recombinant; tags: N-terminal GST; dsDNA, one strand shown. The method in brief: as §1
Test [8] addresses T6, ELK3 (Homo sapiens, UniProt P41970 1-407).
T6 sequence: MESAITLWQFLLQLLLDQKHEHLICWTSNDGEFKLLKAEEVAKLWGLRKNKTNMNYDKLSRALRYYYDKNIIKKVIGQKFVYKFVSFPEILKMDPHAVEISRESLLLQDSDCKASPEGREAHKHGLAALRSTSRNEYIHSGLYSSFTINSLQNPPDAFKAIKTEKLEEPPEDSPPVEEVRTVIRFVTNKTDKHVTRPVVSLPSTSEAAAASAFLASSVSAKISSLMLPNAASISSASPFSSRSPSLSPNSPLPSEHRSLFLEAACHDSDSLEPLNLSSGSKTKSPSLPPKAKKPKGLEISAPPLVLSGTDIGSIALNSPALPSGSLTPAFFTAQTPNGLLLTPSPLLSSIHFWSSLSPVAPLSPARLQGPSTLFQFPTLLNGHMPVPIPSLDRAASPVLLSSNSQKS
Conditions: protein: recombinant; tags: N-terminal GST; dsDNA, one strand shown. The method in brief: as §1

Test [9] deals with T7, FEV (Homo sapiens, UniProt Q99581 1-238).
T7 sequence: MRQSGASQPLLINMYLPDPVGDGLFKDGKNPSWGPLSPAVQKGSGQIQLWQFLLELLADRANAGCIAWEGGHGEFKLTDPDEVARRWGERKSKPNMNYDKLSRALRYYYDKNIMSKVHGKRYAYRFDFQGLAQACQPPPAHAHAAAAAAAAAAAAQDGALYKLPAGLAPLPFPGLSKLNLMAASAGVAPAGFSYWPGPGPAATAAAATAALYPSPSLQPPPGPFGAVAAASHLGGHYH
Conditions: protein: recombinant; tags: N-terminal GST; dsDNA, one strand shown. The method in brief:
as §1

Test [10] has as its target ETV5 (Homo sapiens, UniProt P41161 1-510). As to conditions: protein: recombinant; tags: N-terminal GST; dsDNA, one strand shown. The method in brief: as §1
Test [11] deals with HSF1 (Homo sapiens, UniProt Q00613 1-529). Conditions: protein: recombinant; tags: N-terminal GST; chain copies: 3; dsDNA, one strand shown. The method in brief: as §1
Test [12] has as its target T8, SPIC (Homo sapiens, UniProt Q8N5J4 1-248).
T8 sequence: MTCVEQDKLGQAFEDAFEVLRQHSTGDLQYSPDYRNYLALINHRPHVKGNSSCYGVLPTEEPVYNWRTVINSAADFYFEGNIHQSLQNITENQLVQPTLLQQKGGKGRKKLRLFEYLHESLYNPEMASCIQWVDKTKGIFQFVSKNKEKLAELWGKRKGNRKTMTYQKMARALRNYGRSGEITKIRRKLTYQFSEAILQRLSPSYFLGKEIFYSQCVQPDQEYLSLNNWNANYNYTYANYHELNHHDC
As to conditions: protein: recombinant; tags: N-terminal GST; dsDNA, one strand shown. The method in brief: as §1

The target in test [13] is ELF4 (Homo sapiens, UniProt Q99607 1-663). Conditions: protein: recombinant; tags: N-terminal GST; dsDNA, one strand shown. A digest of the protocol: as §1
For test [14], the target named is T9, ELK4 (Homo sapiens, UniProt P28324-2 1-405).
T9 sequence: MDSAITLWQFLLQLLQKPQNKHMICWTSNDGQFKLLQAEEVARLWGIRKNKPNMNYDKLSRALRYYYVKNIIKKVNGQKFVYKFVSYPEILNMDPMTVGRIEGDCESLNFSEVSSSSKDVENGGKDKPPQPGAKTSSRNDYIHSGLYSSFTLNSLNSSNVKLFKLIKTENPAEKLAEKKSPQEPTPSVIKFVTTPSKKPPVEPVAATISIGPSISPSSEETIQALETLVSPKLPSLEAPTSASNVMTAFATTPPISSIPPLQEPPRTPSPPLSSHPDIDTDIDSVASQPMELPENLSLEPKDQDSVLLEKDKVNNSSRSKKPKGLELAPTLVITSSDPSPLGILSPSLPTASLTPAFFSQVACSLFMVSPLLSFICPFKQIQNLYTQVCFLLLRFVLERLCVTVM
As to conditions: protein: recombinant; tags: N-terminal GST; dsDNA, one strand shown. A digest of the protocol:
as §1

The target of test [15] is T10, ELF3 (Homo sapiens, UniProt P78545 1-371).
T10 sequence: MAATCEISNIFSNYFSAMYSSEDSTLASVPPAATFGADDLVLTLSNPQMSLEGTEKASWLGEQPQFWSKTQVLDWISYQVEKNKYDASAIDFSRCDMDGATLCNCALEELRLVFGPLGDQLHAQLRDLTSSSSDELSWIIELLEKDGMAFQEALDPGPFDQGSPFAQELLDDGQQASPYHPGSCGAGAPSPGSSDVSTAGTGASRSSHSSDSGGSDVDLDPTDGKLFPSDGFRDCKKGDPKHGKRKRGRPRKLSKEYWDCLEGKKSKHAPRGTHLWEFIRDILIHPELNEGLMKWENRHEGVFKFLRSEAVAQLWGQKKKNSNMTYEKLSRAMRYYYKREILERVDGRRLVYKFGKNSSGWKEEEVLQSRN
As to conditions: protein: recombinant; tags: N-terminal GST; dsDNA, one strand shown. A digest of the protocol:
as §1

Test [16] addresses CRX (Homo sapiens, UniProt O43186 1-299). As to conditions: protein: recombinant; tags: N-terminal GST; dsDNA, one strand shown. The method in brief:
as §1

The target of test [17] is ETV1 (Homo sapiens, UniProt P50549 1-477). As to conditions: protein: recombinant; tags: N-terminal GST; dsDNA, one strand shown. The method in brief: as §1
ETV1, sequence (P50549 whole entry): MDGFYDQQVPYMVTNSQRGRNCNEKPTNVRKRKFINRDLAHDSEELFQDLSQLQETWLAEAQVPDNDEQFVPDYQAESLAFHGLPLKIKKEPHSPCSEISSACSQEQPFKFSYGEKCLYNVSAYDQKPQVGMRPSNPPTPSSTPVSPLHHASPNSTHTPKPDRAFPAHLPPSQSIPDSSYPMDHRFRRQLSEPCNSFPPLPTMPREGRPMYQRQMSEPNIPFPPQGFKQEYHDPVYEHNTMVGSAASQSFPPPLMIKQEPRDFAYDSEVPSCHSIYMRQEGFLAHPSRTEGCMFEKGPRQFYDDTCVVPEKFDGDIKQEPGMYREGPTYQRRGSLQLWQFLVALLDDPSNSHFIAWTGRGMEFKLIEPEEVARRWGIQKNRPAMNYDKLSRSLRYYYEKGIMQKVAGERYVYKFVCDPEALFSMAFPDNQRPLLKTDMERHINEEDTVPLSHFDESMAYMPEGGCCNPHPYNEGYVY

ELF1, sequence (P32519 whole entry): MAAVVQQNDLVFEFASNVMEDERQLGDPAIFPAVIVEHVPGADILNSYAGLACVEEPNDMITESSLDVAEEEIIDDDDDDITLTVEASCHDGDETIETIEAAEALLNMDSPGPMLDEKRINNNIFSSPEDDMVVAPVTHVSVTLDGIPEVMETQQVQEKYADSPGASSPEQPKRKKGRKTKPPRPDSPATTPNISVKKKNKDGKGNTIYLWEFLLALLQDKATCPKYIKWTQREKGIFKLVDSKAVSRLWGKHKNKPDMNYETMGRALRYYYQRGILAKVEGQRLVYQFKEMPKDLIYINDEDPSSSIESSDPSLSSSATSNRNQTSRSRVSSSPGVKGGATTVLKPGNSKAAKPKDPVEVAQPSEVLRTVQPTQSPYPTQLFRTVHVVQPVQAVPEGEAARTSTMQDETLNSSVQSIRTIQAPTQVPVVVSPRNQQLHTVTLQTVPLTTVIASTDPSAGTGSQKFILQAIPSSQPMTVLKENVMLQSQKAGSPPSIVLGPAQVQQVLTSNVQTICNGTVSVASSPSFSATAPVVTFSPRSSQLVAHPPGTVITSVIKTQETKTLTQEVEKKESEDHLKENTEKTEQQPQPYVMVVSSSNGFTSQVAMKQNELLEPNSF
ETV5, sequence (P41161 whole entry): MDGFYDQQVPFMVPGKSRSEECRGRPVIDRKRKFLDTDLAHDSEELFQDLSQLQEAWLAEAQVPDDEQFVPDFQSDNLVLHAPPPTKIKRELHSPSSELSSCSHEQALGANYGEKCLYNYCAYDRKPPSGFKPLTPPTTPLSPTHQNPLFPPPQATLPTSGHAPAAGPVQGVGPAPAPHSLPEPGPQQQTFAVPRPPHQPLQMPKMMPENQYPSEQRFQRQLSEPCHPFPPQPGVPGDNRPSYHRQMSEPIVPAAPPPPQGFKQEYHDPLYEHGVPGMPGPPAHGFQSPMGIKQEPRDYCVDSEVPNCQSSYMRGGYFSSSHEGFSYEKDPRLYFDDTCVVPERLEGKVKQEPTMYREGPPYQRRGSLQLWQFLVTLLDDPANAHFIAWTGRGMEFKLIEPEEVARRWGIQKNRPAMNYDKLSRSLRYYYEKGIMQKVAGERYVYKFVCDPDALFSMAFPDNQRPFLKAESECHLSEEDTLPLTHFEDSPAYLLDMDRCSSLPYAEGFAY
HSF1, sequence (Q00613 whole entry): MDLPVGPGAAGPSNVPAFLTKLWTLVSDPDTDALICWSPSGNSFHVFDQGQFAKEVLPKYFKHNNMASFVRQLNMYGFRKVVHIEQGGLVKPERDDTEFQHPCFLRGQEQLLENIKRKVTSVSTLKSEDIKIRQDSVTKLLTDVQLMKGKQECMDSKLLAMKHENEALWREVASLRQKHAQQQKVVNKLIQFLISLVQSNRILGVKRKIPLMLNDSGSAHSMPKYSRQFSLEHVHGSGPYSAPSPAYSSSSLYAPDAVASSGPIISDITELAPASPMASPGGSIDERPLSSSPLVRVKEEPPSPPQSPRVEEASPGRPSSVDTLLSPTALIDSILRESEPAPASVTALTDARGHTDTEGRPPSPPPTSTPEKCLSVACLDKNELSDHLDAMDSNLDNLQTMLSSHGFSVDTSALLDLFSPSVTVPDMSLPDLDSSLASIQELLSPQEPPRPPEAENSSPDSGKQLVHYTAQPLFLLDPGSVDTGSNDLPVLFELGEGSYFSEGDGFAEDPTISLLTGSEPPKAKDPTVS
CRX, sequence (O43186 whole entry): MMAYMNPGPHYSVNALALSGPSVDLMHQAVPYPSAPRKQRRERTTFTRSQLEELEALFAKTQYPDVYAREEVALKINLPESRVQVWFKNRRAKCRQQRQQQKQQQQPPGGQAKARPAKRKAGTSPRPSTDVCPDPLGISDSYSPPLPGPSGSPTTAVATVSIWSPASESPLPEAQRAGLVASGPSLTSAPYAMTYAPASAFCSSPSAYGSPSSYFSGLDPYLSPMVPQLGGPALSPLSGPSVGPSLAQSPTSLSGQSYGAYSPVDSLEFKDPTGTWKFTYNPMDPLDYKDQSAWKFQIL
SPIB, sequence (Q01892 whole entry): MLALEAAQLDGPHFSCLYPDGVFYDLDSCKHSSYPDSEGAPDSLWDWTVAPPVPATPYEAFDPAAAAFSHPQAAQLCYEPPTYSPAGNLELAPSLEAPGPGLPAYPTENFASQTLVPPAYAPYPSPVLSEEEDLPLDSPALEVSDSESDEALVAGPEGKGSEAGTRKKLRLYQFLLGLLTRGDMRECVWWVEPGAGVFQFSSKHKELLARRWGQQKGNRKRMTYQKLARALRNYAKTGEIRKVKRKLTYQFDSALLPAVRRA
ELF4, sequence (Q99607 whole entry): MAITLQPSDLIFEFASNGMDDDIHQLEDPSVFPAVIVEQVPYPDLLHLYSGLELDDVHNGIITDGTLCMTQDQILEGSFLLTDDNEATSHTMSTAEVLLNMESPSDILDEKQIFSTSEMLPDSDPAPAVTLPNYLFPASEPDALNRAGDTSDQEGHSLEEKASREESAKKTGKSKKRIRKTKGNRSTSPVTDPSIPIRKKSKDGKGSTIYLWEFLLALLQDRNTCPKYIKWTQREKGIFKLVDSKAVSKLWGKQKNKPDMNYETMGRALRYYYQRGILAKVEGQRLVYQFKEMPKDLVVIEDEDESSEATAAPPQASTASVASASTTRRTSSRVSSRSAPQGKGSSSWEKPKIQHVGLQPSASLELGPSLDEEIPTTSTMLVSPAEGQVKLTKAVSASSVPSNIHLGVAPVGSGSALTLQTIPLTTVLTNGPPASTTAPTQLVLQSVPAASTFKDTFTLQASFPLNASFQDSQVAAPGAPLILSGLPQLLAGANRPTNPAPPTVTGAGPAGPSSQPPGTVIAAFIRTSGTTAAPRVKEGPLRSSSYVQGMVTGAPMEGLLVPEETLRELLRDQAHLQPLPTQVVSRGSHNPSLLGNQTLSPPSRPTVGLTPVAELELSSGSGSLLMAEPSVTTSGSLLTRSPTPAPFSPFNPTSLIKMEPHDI

AAGGTT: the binding signal in [1] is 1.09 fold enrichment (6-mer frequency, TF over GST control); in test [2] it was 1.15 fold enrichment (6-mer frequency, TF over GST control); in [3], 1.13 fold enrichment (6-mer frequency, TF over GST control); in [4], 1.07 fold enrichment (6-mer frequency, TF over GST control); in test [5] it was 1.05 fold enrichment (6-mer frequency, TF over GST control); in test [6], 1.1 fold enrichment (6-mer frequency, TF over GST control). In addition, the binding signal in test [7] is 1.01 fold enrichment (6-mer frequency, TF over GST control); in [8], 1.12 fold enrichment (6-mer frequency, TF over GST control); in test [9], 1.02 fold enrichment (6-mer frequency, TF over GST control); in test [10], 1.01 fold enrichment (6-mer frequency, TF over GST control); in [11] it was 1.27 fold enrichment (6-mer frequency, TF over GST control); in test [12], 1.03 fold enrichment (6-mer frequency, TF over GST control). The binding signal in test [13] is 1.09 fold enrichment (6-mer frequency, TF over GST control); in test [14], 1.12 fold enrichment (6-mer frequency, TF over GST control); in test [15] it was 1.35 fold enrichment (6-mer frequency, TF over GST control); in [16] it was 1.17 fold enrichment (6-mer frequency, TF over GST control); in [17] it was 1.07 fold enrichment (6-mer frequency, TF over GST control).
